Source: PubChem BioAssay (NCATS)
Several values for one entry are separate records, joined by “and”; a condition that tells them apart may be missing. Equal entries are not always repeated. Records with an inconclusive call do not appear. Activity calls are given as the source filed them. Calls come from the whole dose curve; as a rule, active = well fitted curve in the direction sought with a large enough effect; inconclusive = small, poorly fitted or top-dose-only effect, or another doubt; inactive = no such curve, though single readings can be large; an effect the other way counts as inactive or inconclusive.

Assays:
[1] = tested on: HEK293; assay: Cytotoxic Profiling of Annotated Libraries Using Quantitative High-Throughput Screening (AID 1296008); conditions: Five cell lines viability, CellTiter-Glo ATP luminescence, 48-72 h; max response: active compounds read low; note: nearly all actives have a fitted effect of over 60% in size
In short: (§1)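 Cytotoxicity was measured as CellTiter-Glo ATP luminescence, read after 10 min at room temperature. Compound treatment of the cells lasted 48 or 72 hr at 37 degrees Celsius in a qHTS format.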

[2] = tested on: HaCat; assay: as above; conditions: Five cell lines viability, CellTiter-Glo ATP luminescence, 48-72 h; max response: active compounds read low
In short: as §1

[3] = tested on: KB-3-1; assay: as above; conditions: Five cell lines viability, CellTiter-Glo ATP luminescence, 48-72 h; max response: active compounds read low
In short: as §1

[4] = tested on: NIH3T3; assay: as above; conditions: Five cell lines viability, CellTiter-Glo ATP luminescence, 48-72 h; max response: active compounds read low
In short: as §1

[5] = tested on: MCC-13; assay: qHTS assay to identify novel small-molecules to repurpose for Merkel cell carcinoma treatment (AID 1296009); conditions: MCC and control cell lines, CellTiter-Glo viability, 72 h; series mostly up to 46 µM; note: nearly all actives have a fitted effect of over 60% in size
In short: (§2)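 Cell viability measured by CellTiter-Glo following 72 hr compound treatment at 37 degree celsius, with NPC and MIPE libraries tested in 8- and 11-point concentration series.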

[6] = tested on: MCC-26; assay: as above; conditions: MCC and control cell lines, CellTiter-Glo viability, 72 h; series mostly up to 46 µM
In short: as §2

[7] = tested on: MKL-2; assay: as above; conditions: MCC and control cell lines, CellTiter-Glo viability, 72 h; series mostly up to 46 µM
In short: as §2

[8] = tested on: UISO; assay: as above; conditions: MCC and control cell lines, CellTiter-Glo viability, 72 h; series mostly up to 46 µM
In short: as §2

[9] = tested on: WaGa; assay: as above; conditions: MCC and control cell lines, CellTiter-Glo viability, 72 h; series mostly up to 46 µM
In short: as §2

[10] = tested on: MKL-1; assay: as above; conditions: MCC and control cell lines, CellTiter-Glo viability, 72 h; series mostly up to 46 µM
In short: as §2

[11] = tested on: CASKI; assay: Primary qHTS to identify gynecologic anti-cancer compounds using libraries of approved drugs and bioactive compounds (AID 1345084); conditions: Gynecologic cancer cell panel viability, ATPlite luminescence, 48 h; series mostly up to 57.5 µM; note: nearly all actives have a fitted effect of over 55% in size
In short: (§3)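 In this quantitative HTS, cell killing is estimated from loss of ATP-dependent luciferase light. Cells see five compound concentrations over a 48 h exposure.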

[12] = tested on: Es-2; assay: as above; conditions: Gynecologic cancer cell panel viability, ATPlite luminescence, 48 h; series mostly up to 57.5 µM
In short: as §3

[13] = tested on: HeLa; assay: as above; conditions: Gynecologic cancer cell panel viability, ATPlite luminescence, 48 h; series mostly up to 57.5 µM
In short: as §3

[14] = tested on: Hek293T; assay: as above; conditions: Gynecologic cancer cell panel viability, ATPlite luminescence, 48 h, control line for the selectivity index; series mostly up to 57.5 µM
In short: as §3

[15] = tested on: JEG-3; assay: as above; conditions: Gynecologic cancer cell panel viability, ATPlite luminescence, 48 h; series mostly up to 57.5 µM
In short: as §3

[16] = tested on: C33A; assay: as above; conditions: Gynecologic cancer cell panel viability, ATPlite luminescence, 48 h; series mostly up to 57.5 µM
In short: as §3

[17] = tested on: CAOV3; assay: as above; conditions: Gynecologic cancer cell panel viability, ATPlite luminescence, 48 h; series mostly up to 57.5 µM
In short: as §3

[18] = tested on: NIH3T3; assay: qHTS assay to identify novel small-molecules to repurpose for Merkel cell carcinoma treatment (AID 1296009); conditions: MCC and control cell lines, CellTiter-Glo viability, 72 h; at 44.8 µM (top of the series) unless noted; note: nearly all actives have a fitted effect of over 60% in size
In short: as §2
% is set by controls: 0 for no effect and ±100 for the full control effect; potency is the fitted concentration of half-maximal effect.

CC(C)(C)OC(=O)Nc1ccc(-c2cc(C(=O)NCCCCCCC(=O)NO)no2)cc1
active: Potency [1] 7.43 µM | Potency [2] 20900 nM | Potency [3] 8330 nM | Potency [4] 14.8 µM | Potency [5] 11.8 µM | Potency [6] 18.7 µM | Potency [7] 2.96 µM | Potency [8] 10.5 µM | Potency [9] 3.32 µM

CN1CC[C@@H](c2c(O)cc(O)c3c(=O)cc(-c4ccccc4Cl)oc23)[C@@H](O)C1
active: Potency [1] 0.148 µM | Potency [2] 372 nM | Potency [3] 235 nM | Potency [4] 0.526 µM | Potency [5] 0.59 µM | Potency [8] 0.264 µM

Cc1[nH]nc2ccc(-c3cncc(OC[C@@H](N)Cc4ccccc4)c3)cc12
active: Potency [1] 209 nM and 651 nM | Potency [2] 1.32 µM and 411 nM | Potency [3] 332 nM | Potency [4] 3.72 µM and 7.31 µM | Potency [5] 4.18 µM | Potency [10] 1870 nM | Potency [7] 1.66 µM | Potency [8] 0.833 µM | Potency [11] 6.31 µM | Potency [12] 8.91 µM | Potency [13] 2.24 µM | Potency [14] 1.78 µM | Potency [15] 10 µM

CC(C)c1nn(-c2c(Cl)cccc2Cl)c2nc(Cc3ccc(OCCO)cc3)[nH]c(=O)c12
active: Potency [1] 59 nM and 36.6 nM | Potency [2] 118 nM and 231 nM | Potency [3] 58 nM | Potency [4] 93.5 nM and 130 nM | Potency [5] 0.105 µM | Potency [10] 132 nM | Potency [7] 0.105 µM | Potency [8] 0.105 µM | Potency [16] 0.282 µM | Potency [17] 158 nM | Potency [11] 0.501 µM

C=CCn1c(=O)c2cnc(Nc3ccc(N4CCN(C)CC4)cc3)nc2n1-c1cccc(C(C)(C)O)n1
active: Potency [1] 235 nM and 920 nM | Potency [2] 332 nM and 1.64 µM | Potency [3] 264 nM | Potency [4] 469 nM and 1.16 µM | Potency [5] 6.62 µM | Potency [10] 662 nM | Potency [8] 3.72 µM | Potency [16] 1.41 µM | Potency [17] 3550 nM | Potency [11] 3.16 µM | Potency [12] 1.26 µM | Potency [13] 0.708 µM | Potency [14] 0.631 µM | Potency [15] 3.55 µM

CCc1c2c(nc3ccc(O)cc13)-c1cc3c(c(=O)n1C2)COC(=O)[C@]3(O)CC
active: Potency [1] 14.6 nM and 16.6 nM | Potency [2] 58 nM and 105 nM | Potency [3] 291 nM and 235 nM | Potency [4] 0.731 µM | Potency [5] 0.0296 µM | Potency [10] 11.8 nM | Potency [7] 0.0418 µM | Potency [8] 0.0209 µM | Potency [9] 0.0047 µM | Potency [17] 251 nM | Potency [11] 0.126 µM | Potency [14] 0.891 µM | Potency [15] 8.91 µM

CCOc1cc2ncc(C#N)c(Nc3ccc(F)c(Cl)c3)c2cc1NC(=O)C=CCN(C)C
active: Potency [1] 1.87 µM | Potency [2] 16.6 nM | Potency [3] 5900 nM | Potency [4] 1.48 µM | Potency [5] 23.5 µM | Potency [10] 14800 nM | Potency [7] 14.8 µM | Potency [8] 2.64 µM | Potency [9] 9.35 µM

O=C(Nc1cn[nH]c1-c1nc2ccc(CN3CCOCC3)cc2[nH]1)NC1CC1
active: Potency [1] 10.5 µM and 3.66 µM | Potency [2] 2.64 µM and 231 nM | Potency [3] 5.9 µM and 4.11 µM | Potency [4] 1.48 µM and 1.84 µM | Potency [5] 0.935 µM | Potency [6] 1.87 µM | Potency [7] 26.4 µM | Potency [8] 8.33 µM | Potency [16] 14.1 µM | Potency [11] 2 µM | Potency [12] 14.1 µM | Potency [14] 7.94 µM

COc1cccc(Nc2c(C(N)=O)cnc3c(C)cc(S(=O)(=O)c4cccc(C(=O)N(C)C)c4)cc23)c1
inactive: max response [2] 2.69% | max response [3] -2.62% and -18.7% | max response [4] -0.878% | Potency [5] | Potency [10] | Potency [7] | Potency [8] | Potency [9] | Potency [16] | Potency [11] | Potency [12] | Potency [13] | Potency [14] | Potency [15]
active: Potency [1] 12.9 µM

Clc1cccc(-n2nnnc2NCc2ccccc2Oc2ccccn2)c1Cl
inactive: max response [1] -13.7% and -15.5% | max response [2] -3.03% and -4.47% | max response [3] -10.9% and -7.38% | outcome [4] | Potency [5] | Potency [10] | Potency [7] | outcome [18] | Potency [8] | Potency [9] | Potency [16] | Potency [17] | Potency [11] | Potency [12] | Potency [13] | Potency [14] | Potency [15]
